This is one part of a sample in which hits are shown more often than they occur.
U2OS ROS induce – cancer cell ROS induction. AID 624156. hit rate 2% among 46,000. ROS induction (% of piperlongumine), % at 10 µM. U2OS ROS induction, H2DCF-DA fluorescence; in the data active = ROS induction above about 79%, passing the limit was not always enough;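 note: 0% = DMSO vehicle median and 100% = reference compound median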
The depositor's hits bear a star.

SMILES	U2OS ROS induce
COC(=O)C1(Cc2ccc(O)cc2)OC(=O)C(=O)C1c1ccc(O)cc1 (stereo unspecified)	-2
C[C@H](CO)N1C[C@H](C)[C@@H](CN(C)Cc2ccc(Oc3ccccc3)cc2)Oc2ccc(NC(=O)c3ccncc3)cc2C1=O	10
CCC(C)NC(=O)C(C)n1sc2ccccc2c1=O (stereo unspecified)	-7
C[C@@H]1CCCCO[C@H](CN(C)Cc2ccncc2)[C@@H](C)CN([C@H](C)CO)C(=O)c2cc(NC(=O)C3CCCCC3)ccc2O1	-4
COc1cc(OC)cc(-c2nnc(SCc3cccc(C(=O)O)c3)o2)c1	23
C[C@H](CO)N1C[C@H](C)[C@@H](CN(C)Cc2ccc(C(F)(F)F)cc2)Oc2c(NC(=O)Nc3ccc4c(c3)OCO4)cccc2C1=O	92*
CC(=O)O[C@H]1[C@H](Oc2ccccc2COC(=O)C2(O)C=CCCC2=O)O[C@H](COC(=O)C2(O)C=CCCC2=O)[C@@H](O)[C@@H]1O (stereo partly specified)	89*
O=C(Nc1ccccc1Sc1ncnc2sc3c(c12)CCCC3)c1cccs1	-15
O=S(CCSc1nc2ccccc2s1)Cc1ccc(Cl)cc1 (stereo unspecified)	-6
COC(=O)c1cc(-c2ccc(Cl)cc2)nc2ccccc12	24
Cc1ccc(S(=O)(=O)Nc2cccc3c2O[C@H](CN(C)S(=O)(=O)c2cn(C)cn2)[C@@H](C)CN([C@H](C)CO)C3=O)cc1	-3
C[C@@H]1CN([C@H](C)CO)C(=O)c2cccc(NC(=O)Nc3ccc4c(c3)OCO4)c2O[C@@H]1CN(C)Cc1ccc2c(c1)OCO2	0
CC(C)NC(=O)N(C)C[C@@H]1Oc2c(NC(=O)c3nc4ccccc4s3)cccc2C(=O)N([C@@H](C)CO)C[C@H]1C	-9
COc1ccc([Si](C)(C)[C@@H]2[C@@H](CCO)O[C@]3(C(=O)N(C)c4ccccc43)[C@H]2C)cc1	16
C[C@H](CO)N1C[C@H](C)[C@H](CN(C)C(=O)Nc2ccccc2)Oc2ncc(-c3cccc(C(F)(F)F)c3)cc2C1=O	98*
C[C@H](CO)N1C[C@H](C)[C@H](CN(C)Cc2ccc(Oc3ccccc3)cc2)Oc2c(NC(=O)c3cnccn3)cccc2C1=O	34
C[C@@H]1CN([C@@H](C)CO)C(=O)Cc2cc(NC(=O)Cc3cn(C)c4ccccc34)ccc2O[C@@H]1CN(C)Cc1ccc(-c2ccccc2)cc1	85*
COC(=O)[C@]1(CCS(=O)(=O)c2ccccc2)N=C(c2ccc(OCCCO)cc2)O[C@@H]1c1ccccc1N=[N+]=[N-]	71
CNC[C@H]1Oc2ccc(NS(=O)(=O)c3cn(C)cn3)cc2CC(=O)N([C@@H](C)CO)C[C@H]1C	39
C[C@H]1CN([C@@H](C)CO)C(=O)c2cccc(NC(=O)Nc3ccc4c(c3)OCO4)c2O[C@@H]1CN(C)Cc1ccc(C(F)(F)F)cc1	70
Cc1ccc(S(=O)(=O)Nc2ccc3c(c2)CC(=O)N([C@H](C)CO)C[C@@H](C)[C@H](CN(C)C(=O)Nc2ccc4c(c2)OCO4)O3)cc1	2
COc1ccc(OC)c2c1CC(C)(C)n1c(-c3ccc(Cl)cc3)nnc1-2	-5
Cc1c(C(=O)NC2CCCCC2)c(C)n2cn[nH]c(=O)c12	-4
CCSC1=C(C#N)C(=O)NC(CO)S1 (stereo unspecified)	25
C=CCN1C(=O)[C@]2(O[C@H](CCO)[C@@H]([Si](C)(C)c3ccc(OC)cc3)[C@@H]2C)c2ccccc21	36
SMILES	U2OS ROS induce
COc1cc(OC)c(NC(=O)c2oc3ccc4c(c3c2C)C(=O)CC2(CCCC2)O4)cc1Cl	-3
COc1ccc(S(=O)(=O)N(C)C[C@H]2Oc3ccc(NC(=O)C4CC4)cc3CC(=O)N([C@@H](C)CO)C[C@H]2C)cc1	-10
CNC[C@@H]1Oc2ccc(NC(=O)NC(C)C)cc2C(=O)N([C@H](C)CO)C[C@H]1C	-5
COc1ccc([Si](C)(C)[C@@H]2[C@@H](CCn3cc(CCO)nn3)O[C@]3(C(=O)N(Cc4cccc(N5CCOC5=O)c4)c4ccccc43)[C@H]2C)cc1	116*
COc1ccc(S(=O)(=O)NCCCN2CCOCC2)c(C)c1C	-3
O=C(O)CCC(=O)c1ccc2c(c1)OCCCO2	10
Cc1cccc(CN(C)C[C@@H]2OCc3cnnn3CCCC(=O)N([C@H](C)CO)C[C@H]2C)c1	-2
